The results in this text go back to PubChem BioAssay.

Activity calls are given as the source filed them. No stated cut-off is given here; in the data, active means inhibition above about 28%; inactive means the rest.

The nature of this assay: StAR promoter reporter inhibitors, counter-screen for LRH-1 inverse agonist project, cell-based, luminescence, high throughput (AID 651611). The following applies: StAR promoter luciferase reporter counterscreen, at 3.6 µM, active compounds read high. In general terms: Counterscreens check selectivity or assay interference.
Consider `COc1ccc(S(=O)(=O)Nc2cc3c4c(oc3c3ccccc23)CCCC4=O)cc1`, for which the inhibition (commonly the change of the read-out against control, counted positive when it falls) is 24.3% (inactive). Turning to `Cc1c(Cl)cccc1NC(=O)CNc1ccccc1F`, the inhibition is -3.5% (inactive). The figure for `OC[C@@H]1CN(Cc2ccc(-c3ccccc3)cc2)C[C@H](n2cnc3c(NC4CCC4)ncnc32)O1` is 16.5% (inactive). The figure for `CC1(C)Cc2ccccc2-c2nnnn21` is 3.18% (inactive); for `CCn1c(=S)sc2c(=O)n(CC(=O)Nc3ccc(OC)c(Cl)c3)c(C)nc21` it is 6% (inactive); for `CC(C)Oc1cccc(-c2cc(C(=O)NN3CCOCC3)c3ccccc3n2)c1` it is 17.5% (inactive).

As for `O=C(Nc1cccc(S(=O)(=O)N2CCCCC2)c1)c1ccc([N+](=O)[O-])o1`, the inhibition is 33.8% (active). The same measure for `CCc1cc(=O)oc2c(C)c(OCC(=O)NC3CC(C)(C)NC(C)(C)C3)ccc12`: 4.17% (inactive); for `O=C(C1=C[C@@H](C2CCCCC2)C[C@@H](OCc2ccc(CO)cc2)O1)N1CCN(Cc2ccc3c(c2)OCO3)CC1`: 12% (inactive).

As to `c1ccc(Oc2nc(-c3cccnc3)nc3ccccc23)cc1`, the inhibition was 10.6% (inactive). The same measure for `CCC1(C)OC(=O)N2CCc3c(C)[nH]c4c(C)ccc(c34)C21C` (stereo not given): 8.96% (inactive); for `CC(=O)Nc1cc(-c2ccccc2N(C)C)cn2c(-c3ccc(S(C)(=O)=O)cc3)cnc12`: 7.26% (inactive). The figure for `C=CCNc1sc(C(=O)c2ccccc2)c(N)c1C#N` is 13.8% (inactive); for `CCCc1cc(=O)n2nc(N3CCC(C(=O)N4CCN(c5ccc(OC)cc5)CC4)CC3)sc2n1` it is 12.6% (inactive). Regarding `O=C(Nc1ccc(N2CCN(C(=O)c3ccccc3)CC2)cc1)c1ccc([N+](=O)[O-])o1`, the inhibition is 22.4% (inactive). As to `C/C(=N\N1CCN(c2ccc(Cl)cc2)CC1)c1cccc([N+](=O)[O-])c1`, the inhibition was 12.5% (inactive).

Turning to `COC(=O)CC1(C(=O)OC)Oc2ccc(Br)cc2C(=O)N1c1cc(Cl)c(Cl)cc1Cl` (stereo not given), the inhibition is 12.1% (inactive). Take `COc1cc2c(cc1OC)CN(C(=O)CN1CCN(S(=O)(=O)c3ccc(C)c(C)c3)CC1)CC2`: the inhibition was 19.9% (inactive).

Turning to `CCOC(=O)c1c(C)[nH]c(C(=O)COC(=O)/C=C/c2ccc3c(c2)OCO3)c1C`, the inhibition was 13% (inactive). The same measure for `CCOc1cc(/C=N/Nc2nnc(C)n2N)ccc1O`: -6% (inactive); for `Cc1ccc(Cn2nc(C)c(NC(=O)c3noc4c3CCCCC4)c2C)cc1`: 14.1% (inactive).

Regarding `CCCc1cc(=O)oc2cc(C)cc(OCC(=O)NC3CC3)c12`, the inhibition was 2.08% (inactive). For `CC(=O)N1CCc2c(sc(NC(=O)Cc3ccccc3)c2C#N)C1`, the inhibition is 18.4% (inactive). The same measure for `Cc1cc(C(=O)CSc2nnnn2C)c(C)n1CCc1ccc(F)cc1`: 5.26% (inactive); for `S=C(Nc1ccc(Br)cc1)Nc1ccc2c(c1)OCCO2`: -74.4% (inactive); for `CCC(=O)N1CCN(c2ccc(NC(=O)c3ccc([N+](=O)[O-])o3)cc2)CC1`: 17.6% (inactive). Turning to `CC1(C(=O)NCc2ccc(Cl)cc2)CCN1C(=O)Cc1ccc(Cl)cc1Cl` (stereo not given), the inhibition is 16% (inactive). With `C=CCNc1nc2c(c(=O)n(C)c(=O)n2C)n1CCCCCC`, the inhibition was 28.9% (active). The same measure for `Cc1ccc(S(=O)(=O)NCc2ccncc2)c(C)c1C`: 17.9% (inactive); for `O=C(COc1ccc2c(-c3ccccc3)cc(=O)oc2c1)NCCCn1ccnc1`: 9.33% (inactive). For the molecule `O=C(Nc1ccc(Cc2ccncc2)cc1)c1ccc([N+](=O)[O-])o1`, the inhibition is 16.6% (inactive). As for `COc1ccc(NC(=O)CN2C(=O)NC3(CCCC3)C2=O)cc1Cl`, the inhibition was 2.83% (inactive). The figure for `Nc1nc2ccccc2n1/N=C/c1ccc([N+](=O)[O-])s1` is -0.84% (inactive); for `Cc1nnc(SCC(=O)Nc2sc3c(c2C(N)=O)CCCC3)[nH]c1=O` it is 10.4% (inactive).

As for `COc1cc(OC)cc(-c2oc3cccnc3c2C#CCCO)c1`, the inhibition is 2.16% (inactive). The same measure for `CC(=O)N1CCc2c(sc(NC(=O)Cc3ccc(F)cc3)c2C#N)C1`: 21.4% (inactive); for `O=C(CCl)Nc1ccc2c(c1)OCO2`: 37.1% (active). For the molecule `CCOc1ccccc1C(=O)Nc1cc2c(cc1N1CCCC1)n(CC)c(=O)n2CC`, the inhibition is 52.6% (active).

For the molecule `COc1cc(/C=N/NC(N)=S)ccc1OCC(=O)Nc1ccc(C)cc1`, the inhibition was -3.71% (inactive). The figure for `Cc1nn(CC(=O)Nc2ccc(N3CCOCC3)cc2)c(C)c1Cl` is -2.18% (inactive).
